Pf growth 48h – Primary qHTS for delayed death inhibitors of the malarial parasite plastid, 48 hour incubation | P. falciparum luciferase growth in erythrocytes, 48 h | AID 504832, 2011 | 310,000 compounds, 5.9% hits | Potency, µM (doses to about 28.7 µM), without a hit: at the highest dose activity change, negative = inhibition, actives largely listed as inhibitors; note: potency is the fitted concentration of half-maximal effect
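Firefly luciferase activity from engineered P. falciparum reports growth; inhibitors lower the luminescent signal. Cultures contained 2% hematocrit erythrocytes at 0.1% final parasitemia.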
HCV inhibitor – qHTS Assay for Inhibitors of Hepatitis C Virus (HCV) | Potency, µM (top dose mostly 41.8 µM), without a hit: at the top dose activity change, negative = inhibition, usual class: inhibitors | 340,000 compounds, 3.4% hits | Huh7.5.1 HCVcc-Cre infection, luciferase reporter, 44 h; note: potency is the fitted concentration of half-maximal effect
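Antiviral activity was scored by luciferase reporter output from cells infected with HCVcc-Cre (~0.5 moi) in presence of compound, 44 h infection period, cells seeded 1,000/well 4 h prior.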
HCMV antiviral – qHTS Assay for inhibitors of the human cytomegalovirus (HCMV); HFF cells, HCMV-luciferase reporter, 72 h; active compounds read low; activity change, negative = inhibition, % at 57.5 µM; 410,000 compounds, 4.5% hits; AID 1259415, 2018; in the data active = activity change below about -60%; inconclusive = no clear call, values can overlap the other calls; inactive = above about -39%
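Human foreskin fibroblasts infected with luciferase-reporter HCMV at MOI 1 PFU/cell, compounds at two doses. Luciferase measured 72 h post infection; normalized to buffer-only basal and Salinomycin (10uM) controls.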
Pf growth 96h – Primary qHTS for delayed death inhibitors of the malarial parasite plastid, 96 hour incubation. P. falciparum luciferase reporter growth, 96 h. Potency, µM (highest dose often 28.7 µM), inactives show top-dose activity change, negative = inhibition, hits mostly inhibitors. 320,000 compounds, 6.9% hits; note: potency is the fitted concentration of half-maximal effect
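P. falciparum expressing integrated firefly luciferase grown in erythrocytes (2% hematocrit, 0.05% parasitemia final) with compounds for 96 hours at 37 C, 5% CO2. Growth inhibition read as loss of luminescence after adding luciferase detection reagent.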
* marks the source's active call; other numbers are inactive results; u = inconclusive; x = no result shown. Hits are enriched below; roughly 13% of the tested compounds scored in any of these assays. Unless noted, calls come from the whole dose curve; as a rule, active = well fitted inhibition curve with a large enough effect; inconclusive = small, poorly fitted or top-dose-only effect, or another doubt; inactive = no such curve, though single readings can be large or run the other way. % is set by controls: 0 for no effect and ±100 for the full control effect.

SMILES | Pf growth 48h | HCV inhibitor | HCMV antiviral | Pf growth 96h
COc1ccccc1-c1c(C)oc2c(CN3CCCC(C)C3)c(O)ccc2c1=O (configuration not stated) | 13.1µM* | 1.2% | -4.8 | 10.4µM*
COc1ccc(/C=N/NC(=S)Nc2ccccc2)cc1COc1ccc(Br)cc1 | u | 1.3% | 11.4 | 3.7µM*
O=C(NCc1ccc2c(c1)OCO2)c1nn(-c2ccccc2)c(=O)c2ccccc12 | -25.1% | u | u | 0.738µM*
CCOC(=O)C1(CCOc2ccccc2)CCN(Cc2nccn2CC)CC1 | u | u | 13.0 | -27.5%
CCCN1CCC(=O)N([C@H](CO)CC(C)C)CC1 | -4.0% | 41.7% | -60.9* | -8.9%
Cc1ccc(-c2nnn(CC(=O)N3c4ccccc4CCc4ccccc43)n2)cc1 | 10.4µM* | u | u | u
COc1ccc(-c2ccc3c(c2)COCC(=O)N3CCN2CCOCC2)cc1 | x | x | -16.5 | x
COc1cc(OC)c(N(C)S(=O)(=O)c2cccc(C(=O)OCC(=O)N(C)Cc3ccccc3)c2)cc1Cl | x | 11.2µM* | -63.2* | x
Oc1cccc2c(-c3nn[nH]n3)ccnc12 | u | x | -23.4 | u
COc1ccc(CCCc2nnc(SCC(=O)Nc3cccc(F)c3C)o2)cc1 | x | x | -3.3 | x
CC(C)(C)NC(=O)COC(=O)c1snc(C(=O)NC2CCCCC2)c1N | 3.6% | 7.08µM* | u | -14.1%
CC(=O)N1CCc2cc(S(=O)(=O)C(C)CC(=O)Nc3ccc(Br)c(C)c3)ccc21 (configuration not stated) | x | x | -18.0 | x
COc1ccc(-n2nc3ccc(NC(=O)c4cc5ccccc5o4)cc3n2)cc1Cl | x | x | -0.6 | x
Cc1ccccc1NC(=O)c1c(C)oc2ccc(O)c(CN3CCN(C)CC3)c12 | x | x | -13.7 | x
COc1cccc(C2(c3cccc(OC)c3)CC2C(=O)Nc2cccc3ccccc23)c1 (configuration not stated) | 9.28µM* | -28.5% | 19.7 | 5.22µM*
CCC(C)n1c(SCc2ccc(F)cc2Cl)nc2ccsc2c1=O (configuration not stated) | x | x | -19.4 | x
CC(=O)N1CCN(Cc2nc3cc(NC(=O)C4CCCCC4)ccc3n2C)CC1 | -22.8% | 6.1% | -2.2 | 1.85µM*
Cc1cc[n+]2cc(-c3cccc([N+](=O)[O-])c3)c(-c3cccc([N+](=O)[O-])c3)cc2c1 | 0.828µM* | 8.6% | 21.9 | 0.147µM*
Cc1nc2sc(C(=O)Nc3ccc(F)cc3)c(N)c2c(-c2ccc(Br)cc2)c1C(=O)Nc1ccc(Cl)cc1 | x | x | 27.7 | x
CN(C)C(=O)c1ccc(Nc2nccc3c2cc(-c2ccsc2)n3C)cc1 | x | x | -15.3 | x
O=C(Nc1ncc(Cc2cccc([N+](=O)[O-])c2)s1)c1ccco1 | 71.1% | u | -71.9* | 17.5%
O=S(=O)(Nc1nc2ccccc2nc1-[n+]1ccccc1)c1ccc(Cl)cc1 | -17.4% | 6.2% | -33.5 | u
Cc1nc2c3ccccc3nc(NNC(=O)CCC(=O)N3CCN(c4cccc(Cl)c4)CC3)n2n1 | x | x | -8.4 | x
CC(/C=N/NC(=O)c1ccncc1)=C\c1ccccc1 | u | 8.5% | 30.7 | 33.4%
COC(=O)c1c(SC)nc2ccccc2c1OCc1ccccc1C | x | x | -13.0 | x
SMILES | Pf growth 48h | HCV inhibitor | HCMV antiviral | Pf growth 96h
CN(C)S(=O)(=O)c1ccc(NC(=O)C2CCCN(C(=O)c3ccc(Cl)cc3)C2)cc1 (configuration not stated) | -2.1% | u | u | u
O=C(NC1CCCN(Cc2ccc(Cl)cc2)C1)c1ccccc1C(F)(F)F (configuration not stated) | u | 8.6% | -6.0 | 4.65µM*
CCOc1ccc(NC(=O)CN(C)C(=O)c2ccc3[nH]c4c(c3c2)CC(C)CC4)cc1OCC (configuration not stated) | -14.8% | 0.562µM* | x | -32.1%
Cc1nc(NC(=O)c2ccco2)sc1-c1csc(Nc2ccc(Cl)cc2Cl)n1 | u | u | -77.1* | 8.28µM*
COc1c(Cl)cc(C(=O)N(Cc2ccc(C)o2)C2CCS(=O)(=O)C2)cc1Cl (configuration not stated) | x | x | 26.8 | x
O=C(COc1cccc(C(F)(F)F)c1)Nc1ccc2[nH]ncc2c1 | -4.7% | -10.9% | u | u
COc1ccc(OC)c(CNC(=O)Cc2ccc(NC(=O)N3CCCCc4ccccc43)cc2)c1 | x | x | 11.1 | x
CCOC(=O)c1ccc(NC(=O)CCC(=O)N2Cc3ccccc3Oc3ncccc32)cc1 | x | x | -16.0 | x
O=C(N=Nc1c(O)n(Cc2ccccc2)c2ccccc12)c1ccncc1 | 11.7µM* | -23.9% | -6.5 | 13.1µM*
COc1ccc(OC(=O)c2nc(SCc3ccc(C)cc3)ncc2Cl)cc1 | x | x | -23.7 | x
CC1CCCCC1NC(=O)/C(C#N)=C/c1ccc(F)c(F)c1 (configuration not stated) | 11.7µM* | 25.2% | 26.5 | u
COc1ccccc1CNC(=O)c1ccc2nc3[nH]c4ccccc4c3nc2c1 | u | u | -86.4* | -21.1%
COc1cc(/C=C(/C#N)c2ccccc2)ccc1Oc1ccc([N+](=O)[O-])cn1 | 4.65µM* | u | -36.4 | 0.928µM*
CCN(CC)S(=O)(=O)c1cc(-c2nnc(-c3ccc(Br)cc3)o2)ccc1Cl | -1.6% | -12.6% | u | 3.29µM*
CCOC(=O)N1CCC(NC(=O)c2cc(COc3ccc(F)cc3Cl)on2)CC1 | u | x | -10.7 | 34.9%
Cc1ccc(-n2c(SCC(=O)Nc3cc(C)on3)nc3c(c2=O)SC(C)C3)cc1 (configuration not stated) | 0.828µM* | 8.5% | 21.5 | u
O=C(O)c1ccc2c(c1)C(=O)/C(=C\c1ccco1)C2=O | -12.8% | -1.9% | 1.6 | 11.7µM*
CN1CCN(C(c2cccc(Br)c2)c2sc3nc(-c4ccco4)nn3c2O)CC1 (configuration not stated) | x | x | -9.8 | x
CC1=CC(C)(C)N(C(=O)CNC2CCCCC2)c2cc(C)ccc21 | 9.28µM* | 4.1% | -39.6 | u
Cc1ccc(OCC(=O)Nc2cccc(OCc3cc(=O)n4ccccc4n3)c2)cc1C | x | x | 60.4 | x
Cc1ccc(CN2C(=O)C(Cc3ccccc3)Nc3ncnc(N4CCOCC4)c32)cc1 (configuration not stated) | x | x | -19.6 | x
CC(=O)Nc1ccc(S(=O)(=O)N(Cc2cc3ccc(C)cc3[nH]c2=O)CC2CCCO2)cc1 (configuration not stated) | 1.3% | -2.4% | 16.4 | u
O=C(Cc1c(Cl)cccc1Cl)Nc1ccncc1Cl | 3.1% | u | x | u
CCC(C)NS(=O)(=O)c1ccc(N2CCCCS2(=O)=O)cc1 (configuration not stated) | x | x | -0.3 | x
COc1cc2nc(CN3CC=C(c4ccccc4)CC3)[nH]c(=O)c2cc1OC | x | 3.55µM* | -98.8* | x
CCOc1cccc(C(=O)N(Cc2ccc(N(C)C)cc2)CC2CCCO2)c1 (configuration not stated) | x | x | -26.7 | x

High-throughput results: PubChem BioAssay, National Center for Advancing Translational Sciences (NCATS)
